Gli-Sufu antag: Gli-Sufu pathway antagonists, primary screen, luciferase luminescence, Sufu-KO-LIGHT cells, uHTS | Sufu-KO-LIGHT fibroblasts, Gli luciferase reporter luminescence | inhibition, % at 5 µM | 0.74% of 340,000 active | AID 588413, 2011;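 active means inhibition above about 55%, limit read from the data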;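 further: 0% = DMSO-treated cells and 100% = wells with medium but no cells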
697 NFkB inh: inhibitors of PMA/ionomycin-induced NF-kB reporter, 697 cells, primary screen, B-cell NF-kB inhibitor project, cell-based, luminescence, uHTS; inhibition, % at 4 µM; AID 435022, 2010; 697 B-cell NF-kB luciferase reporter, 16 h; 0.33% of 330,000 active; in the data active means inhibition above about 35%
Jurkat NFkB inh: inhibitors of induced NF-kB luciferase reporter, primary screen, TCR NF-kB activation inhibitor project, cell-based, luminescence, uHTS. Jurkat, PMA/ionomycin-induced NF-kB luciferase reporter. inhibition, % at 4 µM. 0.53% of 330,000 active; in the data active means inhibition above about 50%
aSyn UTR inh: MLPCN primary screen, SNCA 5' untranslated region; alpha-synuclein 5'UTR reporter, inhibitor activity; inhibition, % (tested at 7.5 µM); 0.82% of 300,000 active; in the data active means inhibition above about 60%;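 further: H4 neuroglioblastoma cells stably carrying SNCA 5'UTR luciferase fusion; 0% = DMSO wells and 100% = positive control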
CSC inhib: cancer stem cell viability inhibitors, primary screen, luminescence; cancer stem cell-like cells viability; inhibition, % at 7.5 µM; 1.1% of 300,000 active; AID 2717, 2010; in the data active means inhibition above about 75%; tested in HMLE shEcad cells
Mdm2 MdmX PPI: inhibitors of human Mdm2-MdmX association, primary screen, cell-based, luminescence, split luciferase, SaOS-2, uHTS; SaOS-2 split-luciferase Mdm2/MdmX complementation; 3% of 330,000 active; Protein Mdm4 (Homo sapiens) + E3 ubiquitin-protein ligase Mdm2 (Homo sapiens), …; inhibition, % at 8 µM;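 active means inhibition of at least 50% at 8 µM in the primary screen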
Jurkat NFkB conf: PMA/ionomycin-induced NF-kB reporter inhibitors, Jurkat retest, confirmation, T-cell NF-kB inhibitor project, cell-based, luminescence, single concentration | shares compounds with Jurkat NFkB inh | Jurkat NF-kB luciferase, 16 h | inhibition, % at 4 µM | 27% of 2,700 active | AID 435020, 2010;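 active means inhibition reaching about 45% at 4 µM in either replicate, limit read from the data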;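 further: plate controls were PMA/ionomycin stimulated DMSO wells for no effect and unstimulated DMSO wells for full effect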
Mdm2-MdmX conf: Mdm2-MdmX complex disruptors, retested hits, confirmation, luminescence, single concentration. Mdm2-MdmX binding, luminescent assay. inhibition, % at 8 µM. shares compounds with Mdm2 MdmX PPI. 55% of 10,000 active; in the data active means inhibition above about 40%
Full FLuc ctr: full-length luciferase signal inhibition, confirmation, counter-screen for Mdm2/MdmX interaction inhibitor project, cell-based, single concentration, SaOS-2; shares compounds with Mdm2 MdmX PPI; SaOS-2 full-length luciferase counterscreen, luminescence; inhibition, % at 8 µM; 77% of 6,200 active; AID 504607, 2011;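 active means mean inhibition at 8 µM reaching about 37%, which flags the compound as non-specific, limit read from the data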;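 further: p53-null SaOS-2 cells with luciferase driven by a doxycycline-inducible promoter; compound on cells about two nights before reading with doxycycline added after day one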
* hit, by the source's call; . = no result shown. A selection: hits, their analogues and other compounds. The true share with any hit is near 4.5%.

SMILES | Gli-Sufu antag | 697 NFkB inh | Jurkat NFkB inh | aSyn UTR inh | CSC inhib | Mdm2 MdmX PPI | Jurkat NFkB conf | Mdm2-MdmX conf | Full FLuc ctr
COc1cccc(OC)c1C(=O)Nc1ccc(C(=O)c2ccncc2)cc1 | -1 | -35 | -22 | -11 | -4 | -9 | . | . | .
N=c1c(S(=O)(=O)c2ccccc2)cc2c(=O)n3ccccc3nc2n1Cc1ccco1 | 2 | 5 | -6 | 9 | -2 | 26 | . | . | .
COc1cccc(C2CC(=O)Nc3cc(OC)c(OC)cc32)c1 (stereo not drawn) | 2 | -6 | 12 | 20 | -13 | -5 | . | . | .
Cc1ccc(S(=O)(=O)Nc2nc(-c3ccccc3)cs2)cc1 | -9 | 11 | 1 | 10 | -6 | 6 | . | . | .
Cc1ccc(OCCOCCN2CCN(C)CC2)c(C(C)(C)C)c1 | 17 | -4 | -18 | 3 | 59 | -9 | . | . | .
Cc1cc(NC(=O)CSc2nnc(-c3ccccc3)c(-c3ccccc3)n2)no1 | -3 | 4 | 60* | 39 | 48 | 53* | 13 | 56* | 47*
CC(=O)O[C@H]1C(=O)[C@@]2(C)[C@H]([C@H](OC(=O)c3ccccc3)[C@]3(O)C[C@H](OC(=O)[C@H](O)[C@@H](NC(=O)c4ccccc4)c4ccccc4)C(C)=C1C3(C)C)[C@]1(OC(C)=O)CO[C@@H]1C[C@@H]2O | -1 | -2 | 70* | . | 63 | 65* | 68* | 64* | 57*
COc1ccc2[nH]c3c(N4CCC(O)(c5cccc(C(F)(F)F)c5)CC4)ncnc3c2c1 | 25 | 0 | 51* | -54 | 6 | 75* | 23 | 67* | 32
Cc1cc(-c2ccc(S(=O)(=O)N3CCN(C)CC3)s2)on1 | -8 | 7 | 10 | -14 | -16 | -7 | . | . | .
NCCCNc1nc(N)c([N+](=O)[O-])c(NC2CCCCC2)n1 | 16 | -66 | 91* | 49 | 15 | 73* | 20 | 70* | 56*
COc1ccc(-c2coc3cc4oc(=O)cc(-c5ccccc5)c4cc23)cc1F | 14 | -10 | 67* | 113* | -6 | 84* | 29 | 58* | 55*
CCOc1ccccc1C1CC(=O)Nc2cc3c(cc21)OCCO3 (stereo not drawn) | 46 | -5 | 70* | 92* | 56 | 70* | 57* | 58* | 123*
COc1ccc(CN2CCNC(=O)C2CC(=O)N(C)CC2CCOCC2)cc1C (stereo not drawn) | -16 | 16 | -10 | 7 | . | -1 | . | . | .
COCCn1c(C)cc(C2=NNC(=Nc3ccccc3F)SC2)c1C | 34 | -27 | 69* | 91* | 2 | 73* | 88* | 88* | 13
COc1ccc(CCNC(=O)CN2C(=O)NC3(CCCCC3C)C2=O)cc1 (stereo not drawn) | -6 | 16 | -6 | . | -3 | -12 | . | . | .
COc1cc2c(c(OC)c1OC)-c1ccc(NC(=O)c3ccccc3)c(=O)cc1[C@@H](NC(C)=O)CC2 | -20 | 9 | 50 | 55 | 45 | 57* | 5 | 65* | 63*

Bioassay records from PubChem BioAssay.
